Sampled rows, rich in hits. Any-hit rate of the full collection: about 8%.
Marburg entry: qHTS for Inhibitors of binding or entry into cells for Marburg Virus | Marburg virus pseudotype entry/binding inhibition, cell-based | Potency, µM (titrated, usually from 49.2 µM), for inactives: at the top dose activity change, negative = inhibition, actives largely listed as inhibitors | 18,000 tested, 6.5% active
Lassa entry: qHTS for Inhibitors of binding or entry into cells for Lassa Virus; 18,000 tested, 4.1% active; Lassa virus pseudotyped entry inhibition, cell-based qHTS; Potency, µM (series often up to 49.2 µM), for the others: at the highest dose activity change, negative = inhibition, hits mostly inhibitors
* = called active by the depositor; u = inconclusive; x = no result shown; ! = repeats disagree; [ ] = remark or other dose. The call rests on the fitted dose curve; tested in HEK293 cells. On the % scale 0 is the no-effect control and ±100 the full control effect; potency means the concentration at half of the fitted maximal effect.

SMILES | Marburg entry | Lassa entry
O=C(CCCN1CCN(c2ccccn2)CC1)c1ccc(F)cc1 | 9% | 16%[17.8 µM]
CCCCCC(=O)O[C@@]1(C(C)=O)CCC2C3CCC4=CC(=O)CC[C@@]4(C)C3CC[C@]21C (some centres not stated) | 10µM* | 22µM*
COc1cc(-c2ccc(C(F)(F)F)cn2)cc2c1OCCN(S(=O)(=O)C[C@]13CC[C@H](CC1=O)C3(C)C)C2 | u | 13µM*
O=C(O)Cc1ccccc1Oc1ccc(Cl)cc1Cl | 2% | -15%
N[C@@H](C(=O)N[C@@H]1C(=O)N2C(C(=O)O)=C(Cl)CC[C@H]12)c1ccccc1 | -3% | -17%
COc1cc2oc(=O)cc(CN3CCOCC3)c2cc1Cl | 6% | 7%
COC(=O)C1=CO[C@@H](C)[C@@H]2CN3CCc4c([nH]c5cc(OC)ccc45)[C@@H]3C[C@H]12 | -12% | 1%
CCN(CC)C(=S)S | 17% | u
CNCCCCc1cnc(C)c2[nH]c3ccccc3c12 | 11µM* | u
COC(=O)C1=C(C)N(Cc2ccco2)C(=O)N[C@H]1c1ccc(Br)cc1 | 6% | -9%
Cc1ccsc1C(=O)N(Cc1cc2cc3c(cc2nc1N1CCOCC1)CCC3)CC1CCCO1 (configuration not stated) | -13% | -6%
CCN1C(=O)N[C@@H](c2cccc(C(F)(F)F)c2)[C@H](C(C)=O)[C@H]1C | -16%[8.59 µM] | x
COc1cc(=O)n2c(c1C(=O)N(C)Cc1nonc1C)CCN(Cc1cc(F)ccc1F)CC2 | -8% | -27%
C=CCN1CC[C@]23c4c5ccc(O)c4O[C@H]2C(=O)CC[C@@]3(O)[C@H]1C5 | 2% | -11%
COC(=O)c1c(OCc2cccnc2)cc(=O)n2c1CCN(C(=O)c1c3c(nn1C)CCCC3)CC2 | 6% | 0%
CCOC(=O)C1=CN(CCc2cn(Cc3ccccc3)nn2)C(=O)NC1c1ccccc1 (configuration not stated) | -8%[8.59 µM] | -1%[8.59 µM]
CCOC(=O)N1CCC(=C2c3ccc(Cl)cc3CCc3cccnc32)CC1 | -17% | 32µM*!
CN(C)C1C(=O)C(C(N)=O)=C(O)[C@@]2(O)C(=O)C3=C(O)c4c(O)cccc4[C@](C)(O)C3C(O)C12 (some centres not stated) | 2% | 2%
CCN1C[C@]2(COC)[C@H](O)C[C@H](OC)[C@]34C1C([C@H](OC)[C@H]23)[C@]1(OC(C)=O)C2[C@@H](OC(=O)c3ccccc3)C(O)(C[C@H]24)[C@@H](OC)[C@@H]1O | -7% | -1%
CO/C=C(/C(=O)OC)c1ccccc1Oc1cc(Oc2ccccc2C#N)ncn1 | 28µM* | 22µM*
CCCCCN(C)CCC(O)(P(=O)(O)O)P(=O)(O)O | 3% | -6%
C[C@]12CCC3C(CC[C@]4(O)CC(O)CC[C@@]34C=O)[C@]1(O)CCC2C1=CC(=O)OC1 (some centres not stated) | 10µM* | 11µM*
CN(C)CCCN1c2ccccc2Sc2ccccc21 | 7.1µM* | u
COc1ccc(CN2CCOc3ccc(CN4CCC(Oc5cccnc5)CC4)cc3C2)c(F)c1 | 11µM* | -8%
CC(C)(C)c1ccc(C(O)CCCN2CCC(C(O)(c3ccccc3)c3ccccc3)CC2)cc1 (configuration not stated) | u | 16µM*
SMILES | Marburg entry | Lassa entry
COC(=O)c1cc(CNC(=O)c2ccccc2F)cc(NC(=O)c2ccccc2OC)c1 | 3% | u
CN(C)CCc1c[nH]c2ccc(C[C@H]3COC(=O)N3)cc12 | 14% | -1%
CN[C@@H](C)[C@H](O)c1ccccc1 | 15% | -10%
CC1(C)S[C@@H]2[C@H](NC(=O)Cc3ccccc3)C(=O)N2[C@H]1C(=O)O | 14% | -10%
CN(CCCN1c2ccccc2CCc2ccccc21)CC(=O)c1ccc(Cl)cc1 | 7.9µM* | u
COC(=O)C1=C(C(=O)OC)[C@@H]2N(C)c3ccccc3[C@@]23C[C@@H](C(=O)OC)N(C(=O)c2cccs2)C3=N1 | 5%[8.59 µM] | 7%[8.59 µM]
CN(C)c1ccc(-c2nc(Nc3ccncc3)c3ccccc3n2)cc1 | u | -32%
O=C(O)c1ccccc1O | 5% | -6%
CCC1(C)CC(=O)NC(=O)C1 | 6%[17.8 µM] | 0%[17.8 µM]
COc1ccc(OC)c(CN2CCCC(n3cc(C(=O)N4CCCCC4)nn3)C2)c1 (configuration not stated) | 14% | 3%
CCCCCCCC/C=C\CCCCCCCC(=O)N[C@H](CO)Cc1ccc(O)cc1 | u | 14µM*
CCN1C(=O)[C@@H]2[C@H]3[C@H](O)[C@H](O)CC(=NNC(=O)OCc4ccccc4)[C@@H]3CC[C@H]2C1=O | -8%[8.59 µM] | x
N#Cc1ccccc1OC[C@H](O)CNCCNC(=O)Nc1ccccc1 | -3% | -7%
CC1=C(\C=C/C(C)=C/C=C\C(C)=C\C(=O)O)C(C)(C)CCC1 | u | -1%
Cc1ccc2c(-c3ccnc(Nc4ccc5c(c4)OCCO5)n3)c(-c3ccc(C(F)(F)F)cc3)nn2n1 | 16µM* | x
Fc1ccc(-c2nn3ncccc3c2-c2ccnc(Nc3ccc4c(c3)OCCO4)n2)cc1 | 0.89µM* | u
Cc1c(N)nc([C@H](CC(N)=O)NC[C@H](N)C(N)=O)nc1C(=O)N[C@H](C(=O)N[C@H](C)[C@@H](O)[C@H](C)C(=O)N[C@H](C(=O)NCCc1nc(-c2nc(C(=O)NCCCCN=C(N)N)cs2)cs1)[C@@H](C)O)[C@@H](O[C@@H]1O[C@@H](CO)[C@@H](O)[C@H](O)[C@@H]1O[C@H]1O[C@H](CO)[C@@H](O)[C@H](OC(N)=O)[C@@H]1O)c1cnc[nH]1 | 4µM* | 3.2µM*
CCCCCCCCCCCCCCCCCCOC[C@H](COP(=O)([O-])OCC[N+](C)(C)C)OC(C)=O | 18% | 7%
N=C(N)SCCc1ccc(OCc2ccc([N+](=O)[O-])cc2)cc1 | 14µM* | -15%
CN(C)Cc1ccccc1-c1nccc(NC2CC2)n1 | -22% | -6%
CN1C(CC(=O)c2ccccc2)CCCC1CC(O)c1ccccc1 (configuration not stated) | u | -25%
NCCC[C@@H](CC(=O)N[C@@H]1CCCC[C@H]1C(=O)N[C@H](CC(=O)N[C@@H](CCC(=O)O)CC(=O)O)Cc1c[nH]c2ccccc12)NC(=O)C[C@H](Cc1ccccc1)NC(=O)[C@@H]1CCCC[C@H]1N | 13% | 1%
COc1cccc(CN2CCOc3ccc(C(O)c4cccnc4)cc3C2)c1 (configuration not stated) | -14% | -12%
C=CCN(CC=C)Cc1cc(=O)oc2cc(OC)c(Cl)cc12 | u | -27%

Compound activity as filed in PubChem.
